{
  "source": "the supplement of paper PMC8975748",
  "note": "Where a name gives a salt, the structure may show the parent alone.",
  "data": [
    {"system": "Saccharomyces cerevisiae BY4741 SeMeCo community", "experiment": "z-score of subpopulation abundance vs DMSO median, subpopulation auxotrophic for HLM; higher = larger share of this subpopulation than in DMSO controls", "details": "10 µM; 24 h; SM minimal medium; subpopulation (auxotrophy): HLM", "protocol": "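Fluorescent four-plasmid SeMeCo (self-establishing metabolically cooperating S. cerevisiae BY4741 community; plasmids pH-mRuby2, pL-mWasabi, pU-eCFP, pM-TagRFP657) was grown 24 h in minimal SM medium with each Selleck FDA-approved drug at 10 µM in 384-well plates. Cells were fixed and imaged by high-content confocal microscopy. For each auxotrophic subpopulation (and the prototroph), a z-score gives the deviation from the DMSO vehicle-control population median.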", "values": [
      {"smiles": "CN1[C@@H]2C[C@@H](OC(=O)[C@H](CO)c3ccccc3)C[C@H]1[C@@H]1O[C@@H]12", "note": "[Scopolamine HBr]", "z-score of subpopulation abundance": -0.52},
      {"smiles": "C=CC[C@]1(O)CC[C@H]2[C@@H]3CCC4=CC(=O)CCC4=C3C=C[C@@]21C", "note": "[Altrenogest]", "z-score of subpopulation abundance": -0.47},
      {"smiles": "CC(C)N(CCC(C(N)=O)(c1ccccc1)c1ccccn1)C(C)C", "note": "(centres undefined) [Disopyramide]", "z-score of subpopulation abundance": 0.67},
      {"smiles": "CCN(C)C(=O)Oc1cccc([C@H](C)N(C)C)c1", "note": "[Rivastigmine]", "z-score of subpopulation abundance": -0.03},
      {"smiles": "NCC(O)c1ccc(O)cc1", "note": "(racemic) [(+,-)-Octopamine HCl]", "z-score of subpopulation abundance": -0.75},
      {"smiles": "C=CN1CCCC1=O.II", "note": "[Povidone iodine]", "z-score of subpopulation abundance": 0.98},
      {"smiles": "COc1cc2c(cc1OC)C1CC(=O)C(CC(C)C)CN1CC2", "note": "(centres undefined) [Tetrabenazine (Xenazine)]", "z-score of subpopulation abundance": 3.78},
      {"smiles": "Cc1cc(C(C#N)c2ccc(Cl)cc2)c(Cl)cc1NC(=O)c1cc(I)cc(I)c1O", "note": "(centres undefined) [Closantel]", "z-score of subpopulation abundance": -0.4},
      {"smiles": "N#Cc1nn(-c2c(Cl)cc(C(F)(F)F)cc2Cl)c(N)c1[S+]([O-])C(F)(F)F", "note": "(centres undefined) [Fipronil]", "z-score of subpopulation abundance": 0},
      {"smiles": "CC[C@@]1(O)C(=O)OCc2c1cc1n(c2=O)Cc2cc3ccccc3nc2-1", "note": "[Camptothecin]", "z-score of subpopulation abundance": -0.76},
      {"smiles": "CCN(CC)CCOC(=O)C(O)(c1ccccc1)c1ccccc1", "note": "[Benactyzine hydrochloride]", "z-score of subpopulation abundance": 0.1},
      {"smiles": "CN(C)[C@@H]1C(=O)C(C(N)=O)=C(O)[C@@]2(O)C(=O)C3=C(O)c4c(O)cccc4[C@@](C)(O)[C@H]3C[C@@H]12", "note": "[Tetracycline HCl]", "z-score of subpopulation abundance": -0.42},
      {"smiles": "CCCN1C[C@H](CSC)C[C@@H]2c3cccc4[nH]cc(c34)C[C@H]21", "note": "[Pergolide Mesylate]", "z-score of subpopulation abundance": -0.43},
      {"smiles": "C#C[C@]1(O)C=C[C@H]2[C@@H]3CCC4=CC(=O)CC[C@@H]4[C@H]3CC[C@@]21CC", "note": "[Gestodene]", "z-score of subpopulation abundance": -0.9},
      {"smiles": "O=c1cccc2n1C[C@@H]1CNC[C@H]2C1", "note": "[Cytisine]", "z-score of subpopulation abundance": -0.15},
      {"smiles": "CN(C)[C@@H]1C(=O)C(C(N)=O)=C(O)[C@@]2(O)C(=O)C3=C(O)c4c(O)cccc4[C@@](C)(O)[C@H]3[C@H](O)[C@@H]12", "note": "[Oxytetracycline (Terramycin)]", "z-score of subpopulation abundance": 2.78},
      {"smiles": "O=c1[nH]c2ccccc2n1CCCN1CCC(n2c(=O)[nH]c3cc(Cl)ccc32)CC1", "note": "[Domperidone]", "z-score of subpopulation abundance": 1.97},
      {"smiles": "NC(=O)CN1CCCC1=O", "note": "[Piracetam]", "z-score of subpopulation abundance": 1.38},
      {"smiles": "CC(=O)OCC1=C(C(=O)O)N2C(=O)C(N)C2SC1", "note": "(centres undefined) [7-Aminocephalosporanic acid]", "z-score of subpopulation abundance": -0.1},
      {"smiles": "C[CH2][Hg][S]c1ccccc1C(=O)[O-].[Na+]", "note": "[Thimerosal]", "z-score of subpopulation abundance": 131},
      {"smiles": "CN1[C@@H]2C[C@@H](OC(=O)[C@H](CO)c3ccccc3)C[C@H]1[C@@H]1O[C@@H]12", "note": "[Scopolamine HBr trihydrate]", "z-score of subpopulation abundance": -0.8},
      {"smiles": "CN1[C@@H]2CC[C@H]1C[C@@H](OC(=O)[C@H](CO)c1ccccc1)C2", "note": "[Hyoscyamine]", "z-score of subpopulation abundance": 0.11},
      {"smiles": "CCN1CC2(OC(=O)c3ccccc3NC(C)=O)CCC(OC)C34C1C(CC23)C1(O)CC(OC)C2CC4C1(O)C2OC", "note": "(centres undefined) [Lappaconitine]", "z-score of subpopulation abundance": -0.42},
      {"smiles": "O=C(O[C@H]1C[N+]2(CCCOc3ccccc3)CCC1CC2)C(O)(c1cccs1)c1cccs1", "note": "[Aclidinium Bromide]", "z-score of subpopulation abundance": -0.51},
      {"smiles": "CN[C@@H]1[C@@H](O)[C@@H](O[C@@H]2[C@@H](O)[C@H](O[C@H]3O[C@H](CN)CC[C@H]3N)[C@@H](N)C[C@H]2N)OC[C@]1(C)O.CN[C@@H]1[C@@H](O)[C@@H](O[C@@H]2[C@@H](O)[C@H](O[C@H]3O[C@H]([C@@H](C)N)CC[C@H]3N)[C@@H](N)C[C@H]2N)OC[C@]1(C)O.CN[C@@H]1[C@@H](O)[C@@H](O[C@@H]2[C@@H](O)[C@H](O[C@H]3O[C@H]([C@@H](C)NC)CC[C@H]3N)[C@@H](N)C[C@H]2N)OC[C@]1(C)O", "note": "[Gentamicin Sulfate]", "z-score of subpopulation abundance": 0.75},
      {"smiles": "CCC1=C[C@H]2CN3CCc4c([nH]c5ccccc45)[C@](C(=O)OC)(C2)[C@H]13", "note": "[Catharanthine]", "z-score of subpopulation abundance": -0.68},
      {"smiles": "Nc1ccncc1", "note": "[4-Aminopyridine]", "z-score of subpopulation abundance": -0.2},
      {"smiles": "CN(C)[C@@H]1C(=O)C(C(N)=O)=C(O)[C@@]2(O)C(=O)C3=C(O)c4c(O)ccc(Cl)c4[C@@](C)(O)[C@H]3C[C@@H]12", "note": "[Chlortetracycline HCl]", "z-score of subpopulation abundance": -0.55},
      {"smiles": "N[C@@H]1C[C@H]1c1ccccc1", "note": "[Tranylcypromine (2-PCPA) HCl]", "z-score of subpopulation abundance": 0.39},
      {"smiles": "O=C(O[C@H]1C[C@H]2CC[C@@H](C1)[N+]21CCCC1)C(O)(c1ccccc1)c1ccccc1", "note": "[Trospium chloride]", "z-score of subpopulation abundance": 0.01},
      {"smiles": "COc1ccc2[nH]cc(CCN)c2c1", "note": "[5-Methoxytryptamine]", "z-score of subpopulation abundance": 0.21},
      {"smiles": "CCOC(=O)Nc1ccc(NCc2ccc(F)cc2)cc1N", "note": "[Retigabine 2HCl]", "z-score of subpopulation abundance": -0.02},
      {"smiles": "COc1ccc(C(CN(C)C)C2(O)CCCCC2)cc1", "note": "(centres undefined) [Venlafaxine]", "z-score of subpopulation abundance": -0.65},
      {"smiles": "CN1[C@@H]2CC[C@H]1C[C@@H](OC(=O)C(CO)c1ccccc1)C2", "note": "(some centres undefined) [Atropine sulfate monohydrate]", "z-score of subpopulation abundance": -0.94}
    ]}
  ]
}
